Assay results published in PubChem BioAssay (EPA / NIEHS).
Records with an inconclusive call do not appear. Calls of active or inactive are those of the source. How the source made its calls, unless noted: active means hit-call score of the fitted dose curve at least 0.9, where 1 is the maximum; inactive means score below 0.9.

Assays:
[1] = BSK_LPS_SRB: Viability Assessment in the BioMAP Diversity Plus: LPS Assay (AID 2283079); settings: primary human HUVEC with PBMC;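 further: total protein by sulforhodamine B absorbance as a cytotoxicity measure; measured one day after compound addition; fitted in both directions against DMSO so loss or gain of signal counts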
How it was run: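 Overt cytotoxicity was gauged by sulforhodamine B total-protein staining in a primary human vascular endothelial and mononuclear cell co-culture 24 h post-dosing. Activity was fitted in both directions relative to DMSO.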

[2] = read-out: Interleukin-1 alpha (IL1a), IL1A (gene 3552); test: BSK_LPS_IL1a: BioMAP Diversity Plus: LPS Assay for Interleukin-1 alpha (IL1a) Biomarker Activity (AID 2283080); settings: primary human HUVEC with PBMC; actives raise or lower the signal
How it was run: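 Measured: IL-1 alpha via ELISA at 24 h in LPS-activated human umbilical vein endothelium–PBMC co-culture. Baseline: DMSO, bidirectional fitting.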

[3] = read-out: Monocyte Chemoattractant Protein-1 (MCP1), CCL2 (gene 6347); test: BSK_LPS_MCP1: BioMAP Diversity Plus: LPS Assay for Monocyte Chemoattractant Protein-1 (MCP1) Biomarker Activity (AID 2283081); settings: primary human HUVEC with PBMC; actives raise or lower the signal
How it was run: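 LPS-stimulated HUVEC/PBMC co-culture; chemical, 24 h; MCP-1 by ELISA; bidirectional fit vs DMSO; cytotoxicity via SRB (0.1% stain, 10% TCA fix, 560 nm) in parallel wells.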

[4] = BSK_LPS_PGE2: BioMAP Diversity Plus: LPS Assay for Prostaglandin E2 (PGE2) Biomarker Activity (AID 2283082); settings: primary human HUVEC with PBMC; actives raise or lower the signal
How it was run: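 Primary human endothelial cells and blood mononuclear cells, co-cultured with LPS, receive test chemical; PGE2 ELISA follows at 24 h, with SRB-stained parallel cultures flagging cytotoxicity.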

[5] = read-out: Tissue Factor, F3 (gene 2152); test: BSK_LPS_TissueFactor: BioMAP Diversity Plus: LPS Assay for Tissue Factor Biomarker Activity (AID 2283084); settings: primary human HUVEC with PBMC; actives raise or lower the signal
How it was run: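 In this co-culture system of umbilical vein endothelium with PBMC, stimulated with LPS, cell-surface CD142 is detected by ELISA at 24 h. Endpoint values derive from bidirectional fitting, DMSO serving as baseline.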

[6] = read-out: Tumor necrosis factor (Homo sapiens) (UniProt P01375); test: BSK_LPS_TNFa: BioMAP Diversity Plus: LPS Assay for Tumour Necrosis Factor alpha (TNFa) Biomarker Activity (AID 2283085); settings: primary human HUVEC with PBMC; actives raise or lower the signal;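 on AC50: TNFa protein level quantified by ELISA in the co-culture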
How it was run: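 ELISA-based TNFa endpoint in a human endothelial–PBMC co-culture sampled 24 h post-exposure. Curves were fitted in both directions using DMSO as baseline of activity.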

[7] = read-out: Vascular cell adhesion molecule 1 (VCAM1), VCAM1 (gene 7412); test: BSK_LPS_VCAM1: BioMAP Diversity Plus: LPS Assay for Vascular cell adhesion molecule 1 (VCAM1) Biomarker Activity (AID 2283086); settings: primary human HUVEC with PBMC; actives raise or lower the signal
How it was run: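 Measured by ELISA: VCAM-1 in LPS-activated HUVEC/PBMC co-cultures 24 h after treatment. Values reflect bidirectional fitting with DMSO as baseline.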

CD38, CD38 (gene 952) = test: BSK_SAg_CD38: BioMAP Diversity Plus: SAg Assay for CD38 Biomarker Activity (AID 2283087); settings: primary human HUVEC with PBMC; actives raise or lower the signal
How it was run: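 Measures CD38 on a human endothelial/PBMC co-culture driven by SEB and TSST-1, 24 h after compound exposure, using ELISA with fluorescence detection; DMSO defines baseline for bidirectional curve fitting.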

CD40, CD40 (gene 958) = test: BSK_SAg_CD40: BioMAP Diversity Plus: SAg Assay for CD40 Biomarker Activity (AID 2283088); settings: primary human HUVEC with PBMC; actives raise or lower the signal
How it was run: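 Fluorescence ELISA read-out of CD40 from umbilical vein endothelium plus peripheral blood mononuclear cells, sampled 24 h after dosing. Values come from bidirectional curve fitting with DMSO as baseline.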

CD69, CD69 (gene 969) = test: BSK_SAg_CD69: BioMAP Diversity Plus: SAg Assay for CD69 Biomarker Activity (AID 2283089); settings: primary human HUVEC with PBMC; actives raise or lower the signal
How it was run: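 Values derive from bidirectional fitting relative to DMSO vehicle. Cells: umbilical vein endothelium plus peripheral blood mononuclear cells, treated 24 h before fluorescent ELISA for CD69.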

[8] = read-out: Monocyte Chemoattractant Protein-1 (MCP1), CCL2 (gene 6347); test: BSK_SAg_MCP1: BioMAP Diversity Plus: SAg Assay for Monocyte Chemoattractant Protein-1 (MCP1) Biomarker Activity (AID 2283090); settings: primary human HUVEC with PBMC; actives raise or lower the signal
How it was run: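 Values derive from bidirectional fitting of ELISA-measured MCP1 against DMSO controls. Readings were taken 24 h after dosing human vascular endothelial cells co-cultured with peripheral blood mononuclear cells under superantigen stimulation.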

[9] = read-out: E-selectin (Homo sapiens) (UniProt P16581); test: BSK_SAg_Eselectin: BioMAP Diversity Plus: SAg Assay for Eselectin Biomarker Activity (AID 2283091); settings: primary human HUVEC with PBMC; actives raise or lower the signal
How it was run: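 Primary human endothelial cells and peripheral blood mononuclear cells were co-cultured and exposed to chemical for 24 hours. E-selectin levels were then quantified by ELISA, with bidirectional curve fitting normalised to DMSO controls.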

[10] = read-out: Monokine induced gamma interferon (MIG), CXCL9 (gene 4283); test: BSK_SAg_MIG: BioMAP Diversity Plus: SAg Assay for Monokine induced gamma interferon (MIG) Biomarker Activity (AID 2283092); settings: primary human HUVEC with PBMC; actives raise or lower the signal
How it was run: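 Values reflect bidirectional fitting of ELISA-measured MIG against DMSO vehicle, taken 24 h after dosing of a co-culture of human umbilical vein endothelial cells and peripheral blood mononuclear cells.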

[11] = BSK_SAg_PBMCCytotoxicity: PBMC Cytotoxicity Assessment in the BioMAP Diversity Plus: SAg Assay (AID 2283093); settings: primary human HUVEC with PBMC;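 further: PBMC viability measured as Alamar Blue reduction fluorescence at 546/580 nm; fitted both ways against DMSO so a hit may be loss or gain of signal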
How it was run: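 Alamar Blue reduction (6 h, ex/em 546/580 nm) read after 90 h culture of PBMC pre-dosed 1 h then stimulated with SEB plus TSST-1, 20 ng/mL each. Gain or loss of signal fitted relative to DMSO.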

[12] = read-out: Interleukin-8 (IL8), CXCL8 (gene 3576); test: BSK_SAg_IL8: BioMAP Diversity Plus: SAg Assay for Interleukin-8 (IL8) Biomarker Activity (AID 2283094); settings: primary human HUVEC with PBMC; actives raise or lower the signal
How it was run: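 Primary human endothelial cells with PBMC, exposed 24 h; IL-8 determined by ELISA, analysed bidirectionally relative to DMSO.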

[13] = BSK_SAg_Proliferation: Cell Proliferation Assessment in the BioMAP Diversity Plus: SAg Assay (AID 2283095); settings: primary human HUVEC with PBMC;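 further: relative cell number as total protein by SRB absorbance in sub-confluent culture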
How it was run: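 A human primary co-culture of umbilical vein endothelium and blood mononuclear cells receives compound; relative cell number is quantified at 96 h by SRB staining and 560 nm absorbance, with DMSO-referenced bidirectional curve fitting.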

[14] = BSK_SAg_SRB: Viability Assessment in the BioMAP Diversity Plus: SAg Assay (AID 2283096); settings: primary human HUVEC with PBMC;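 further: cells read one day after compound addition; hits may be either gain or loss of signal compared with DMSO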
How it was run: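 SRB absorbance at 560 nm served as the viability read-out. Cells (HUVEC plus peripheral blood mononuclear cells) were TCA-fixed and stained 24 h post-dosing; activity fitted in both directions against DMSO controls.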

[15] = molecular target: human CYP19A1, CYP19A1 (gene 1588) (UniProt P11511); test: NVS_ADME_hCYP19A1: NovaScreen (NVS) CYP450-related Enzyme Activity (ADME) Assay for human CYP19A1 (AID 2283098; active means hit-call score of the fitted dose curve at least 0.9, where 1 is the maximum)
How it was run: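 Primary testing was in duplicate at a single 10 uM concentration, with actives followed up in concentration-response series. Fluorescence read-out of recombinant enzyme activity at 0.5 h, cell-free. Acetonitrile was the negative-control baseline.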

Measured: AC50

Chain of Tumor necrosis factor (Homo sapiens) (P01375 whole entry, looked up): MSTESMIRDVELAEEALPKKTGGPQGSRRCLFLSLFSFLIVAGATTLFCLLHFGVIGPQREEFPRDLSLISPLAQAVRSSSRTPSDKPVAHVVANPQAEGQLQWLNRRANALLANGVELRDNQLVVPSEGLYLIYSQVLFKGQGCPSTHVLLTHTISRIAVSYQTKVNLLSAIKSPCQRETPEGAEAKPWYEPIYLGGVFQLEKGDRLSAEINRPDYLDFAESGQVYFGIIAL
Chain of E-selectin (Homo sapiens) (P16581 whole entry, looked up): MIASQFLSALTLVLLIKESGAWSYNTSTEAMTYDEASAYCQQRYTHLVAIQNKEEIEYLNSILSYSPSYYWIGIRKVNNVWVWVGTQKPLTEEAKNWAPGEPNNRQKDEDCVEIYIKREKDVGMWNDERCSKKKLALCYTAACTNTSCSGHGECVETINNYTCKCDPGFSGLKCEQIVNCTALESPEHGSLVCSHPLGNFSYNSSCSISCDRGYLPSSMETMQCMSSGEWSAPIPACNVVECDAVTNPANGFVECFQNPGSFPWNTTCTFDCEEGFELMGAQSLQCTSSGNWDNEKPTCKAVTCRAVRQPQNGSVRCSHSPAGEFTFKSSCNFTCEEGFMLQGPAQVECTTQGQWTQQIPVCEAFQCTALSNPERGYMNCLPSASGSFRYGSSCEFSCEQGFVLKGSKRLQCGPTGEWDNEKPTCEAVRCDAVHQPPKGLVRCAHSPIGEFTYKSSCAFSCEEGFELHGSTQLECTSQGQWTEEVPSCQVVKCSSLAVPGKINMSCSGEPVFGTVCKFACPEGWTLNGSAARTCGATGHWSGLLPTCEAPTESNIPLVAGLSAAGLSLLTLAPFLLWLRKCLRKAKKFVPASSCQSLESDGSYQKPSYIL
Chain of human CYP19A1, CYP19A1 (gene 1588) (P11511 whole entry, looked up): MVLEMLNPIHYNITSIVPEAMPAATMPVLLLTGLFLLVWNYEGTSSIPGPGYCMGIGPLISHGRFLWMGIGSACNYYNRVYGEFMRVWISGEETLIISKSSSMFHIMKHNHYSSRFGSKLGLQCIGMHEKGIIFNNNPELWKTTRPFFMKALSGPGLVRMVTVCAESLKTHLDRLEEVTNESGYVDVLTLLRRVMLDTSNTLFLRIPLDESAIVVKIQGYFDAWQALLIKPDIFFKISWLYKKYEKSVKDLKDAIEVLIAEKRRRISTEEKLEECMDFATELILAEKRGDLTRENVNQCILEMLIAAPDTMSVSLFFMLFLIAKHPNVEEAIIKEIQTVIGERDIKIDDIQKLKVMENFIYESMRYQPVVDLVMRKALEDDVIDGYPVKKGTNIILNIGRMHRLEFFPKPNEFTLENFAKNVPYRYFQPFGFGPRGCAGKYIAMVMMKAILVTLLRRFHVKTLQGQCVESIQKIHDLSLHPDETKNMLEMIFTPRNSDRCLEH

CN(C)CCO
not listed: [15]
inactive: all other assays above

Clc1ccc(Cl)cc1
not listed: [15]
inactive: all other assays above

CCCN(CCC)N=O
not listed: [8]
inactive: all other assays above

O=C(NC(=O)c1c(F)cccc1F)Nc1cc(Cl)c(OC(F)(F)C(F)F)c(Cl)c1
active: [6] 401 nM
not listed: [8] | [15]
inactive: all other assays above

CCSC(=O)N(CC)C1CCCCC1
not listed: [8] | [15]
inactive: all other assays above

O=C(N[C@H]1CN2CCC1CC2)c1cc2ccoc2cn1
not listed: [15]
inactive: all other assays above

Oc1ccc(Cl)cc1Cl
not listed: [8] | [15]
inactive: all other assays above

O=S(=O)(O)C(F)(F)C(F)(F)C(F)(F)C(F)(F)F
not listed: [15]
inactive: all other assays above

Clc1ccc(C(Cl)(Cl)Cl)cc1
not listed: [15]
inactive: all other assays above

CN(C)c1nc(=O)n(C2CCCCC2)c(=O)n1C
not listed: [8] | [15]
inactive: all other assays above

Nn1cnnc1
not listed: [8] | [15]
inactive: all other assays above
